According to PubChem BioAssay (EPA / NIEHS):
Records with an inconclusive call do not appear. The source made the active and inactive calls. The calls were made as follows, unless noted: active = hit-call score of the fitted dose curve at least 0.9, where 1 is the maximum; inactive = score below 0.9.

Legend:
[1] = molecular target: Glucocorticoid receptor (Homo sapiens) (UniProt P04150); test: ATG_GR_TRANS: Attagene TRANS-FACTORIAL HepG2 Assay for human Glucocorticoid Receptor (GR) (AID 2282978; active = hit-call score of the fitted dose curve at least 0.9, where 1 is the maximum;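 also: activators score as hits since higher reporter transcript over DMSO is fitted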); details: HepG2 Attagene TRANS GR reporter, mRNA transcription
How it was run: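 HepG2 cells transiently transfected with GAL4-UAS reporter units and exogenous GR-Gal4 chimera, dosed 24 h. Reporter mRNA by RT-PCR, FAM labeling, HpaI digest and capillary electrophoresis; gain-of-signal fit versus DMSO.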

[2] = molecular target: Oxysterols receptor LXR-beta (Homo sapiens) (UniProt P55055); test: ATG_LXRb_TRANS: Attagene TRANS-FACTORIAL HepG2 Assay for human Liver X Receptor beta (LXRb) (AID 2282981; active = hit-call score of the fitted dose curve at least 0.9, where 1 is the maximum); details: HepG2 Attagene TRANS GAL4-LXRb reporter, mRNA
How it was run: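 Multiplexed reporter assay, HepG2, 24 h dosing. Fluorescence of labelled RT-PCR products after capillary electrophoresis gives transcript level; positive fitting direction relative to DMSO.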

[3] = ATG_M_06_TRANS: Attagene TRANS-FACTORIAL HepG2 Assay for M06 Transcription Factor (Internal Marker) (AID 2282983; active = hit-call score of the fitted dose curve at least 0.9, where 1 is the maximum); details: HepG2 Attagene TRANS M06 internal marker reporter
How it was run: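 Multi-reporter-transfected HepG2, 24 h treatment; reporter transcripts quantified via RT-PCR, primer-extension labelling and CE. DMSO-normalized gain-of-signal fit.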

[4] = ATG_M_32_TRANS: Attagene TRANS-FACTORIAL HepG2 Assay for M32 Transcription Factor (Internal Marker) (AID 2282984; active = hit-call score of the fitted dose curve at least 0.9, where 1 is the maximum;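 also: transcript level of a background control reporter unit measured by RT-PCR and capillary electrophoresis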); details: HepG2 Attagene TRANS M32 internal marker reporter
How it was run: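 Internal-marker readout from a multiplexed transcription reporter panel. HepG2 cells were transfected with GAL4-UAS reporter units, treated 24 hours, and reporter transcript levels determined by fluorescence after RT-PCR and capillary separation.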

[5] = molecular target: Nuclear receptor subfamily 4 group A member 2 (Homo sapiens) (UniProt P43354); test: ATG_NURR1_TRANS: Attagene TRANS-FACTORIAL HepG2 Assay for human Nuclear Receptor Related Protein 1 (NURR1) (AID 2282985; active = hit-call score of the fitted dose curve at least 0.9, where 1 is the maximum); details: HepG2 Attagene TRANS reporter, mRNA readout
How it was run: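 Endpoint: reporter mRNA increase relative to DMSO. HepG2 cells transfected with reporter units, treated 24 h; RNA processed by RT-PCR, labelling, HpaI digestion and capillary electrophoresis.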

[6] = molecular target: Transcriptional activator Myb (Homo sapiens) (UniProt P10242); test: ATG_Myb_CIS: Attagene CIS-FACTORIAL HepG2 Assay for human Myeloblastosis (Myb) Proto-Oncogene Transcription Factor (AID 2282986); details: HepG2 Attagene CIS-FACTORIAL Myb reporter transcription; actives raise or lower the signal
How it was run: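 Transiently transfected HepG2 cells carrying a multiplexed cis-promoter reporter set report endogenous Myb activity after 24 h compound exposure. Reporter mRNA is read by RT-PCR with capillary electrophoresis of fluorescent products, fitted bidirectionally against DMSO.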

[7] = molecular target: Nuclear respiratory factor 1 (Homo sapiens) (UniProt Q16656); test: ATG_NRF1_CIS: Attagene CIS-FACTORIAL HepG2 Assay for human Nuclear Respiratory Factor 1 (NRF1) Orphan Gene (AID 2282987); details: HepG2 NRF1 cis-element reporter, Attagene multiplex; actives raise or lower the signal
How it was run: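 HepG2 cells transiently transfected with multiple cis-regulated reporter units, exposed 24 h. Reporter mRNAs measured by RT-PCR, fluorescent labelling, HpaI digestion and capillary electrophoresis; bidirectional fitting against DMSO.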

[8] = ATG_NFI_CIS: Attagene CIS-FACTORIAL HepG2 Assay for human Nuclear Factor I (NFI) (AID 2282989); details: HepG2 cis-regulatory reporter, NFI response element transcription; actives raise or lower the signal
How it was run: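 Reporter transcription driven by endogenous transcription factors in HepG2 cells; 24 h treatment. Quantitation by labelled RT-PCR fragments on capillary electrophoresis, gain- or loss-of-signal relative to DMSO.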

[9] = molecular target: Myc proto-oncogene protein (Homo sapiens) (UniProt P01106); test: ATG_Myc_CIS: Attagene CIS-FACTORIAL HepG2 Assay for human Myelocytomatosis (Myc) Proto-Oncogene Transcription Factor (AID 2282990); details: HepG2, Attagene cis-reporter transcription factor activity; actives raise or lower the signal
How it was run: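 Transiently transfected HepG2 cells bearing cis-promoter reporter units for endogenous transcription factors; 24 h exposure. Reporter mRNA measured by RT-PCR, 6-FAM primer extension, HpaI cut and capillary electrophoresis; bidirectional fit relative to DMSO.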

[10] = ATG_NF_kB_CIS: Attagene CIS-FACTORIAL HepG2 Assay for human Nuclear Factor Kappa B (NF-kB) (AID 2282991); details: HepG2 Attagene cis-factorial NF-kB reporter mRNA; actives raise or lower the signal
How it was run: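 HepG2 cells transfected with cis-promoter-driven reporter units, so endogenous transcription factor activity is measured. Reporter mRNA quantified 24 h after dosing by RT-PCR and capillary electrophoresis, with bidirectional fitting against DMSO.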

[11] = ATG_NRF2_ARE_CIS: Attagene CIS-FACTORIAL HepG2 Assay for human Nuclear Factor Erythroid 2 Related Factor 2 (NFR2) response to Antioxidant Response Elements (ARE) (AID 2282992); details: HepG2 Attagene ARE/NRF2 reporter, transcription factor activity; actives raise or lower the signal;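 as to AC50: reporter mRNA level measured by RT-PCR and capillary electrophoresis fluorescence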
How it was run: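 Readout: reporter mRNA quantified by RT-PCR plus FAM-labelled primer extension, HpaI digestion and capillary electrophoresis, 24 h after dosing transfected HepG2 cells. Gain or loss of signal is fitted bidirectionally against DMSO baseline.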

[12] = ATG_Oct_MLP_CIS: Attagene CIS-FACTORIAL HepG2 Assay for human Octamer-Binding Transcription Factor (Oct) (AID 2282993); details: HepG2 Attagene cis-factorial Oct reporter, mRNA; actives raise or lower the signal
How it was run: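 Transfected HepG2 cells, 24 h treatment. Reporter mRNA quantified by RT-PCR–capillary electrophoresis; bidirectional fitting against DMSO.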

[13] = molecular target: Cellular tumor antigen p53 (Homo sapiens) (UniProt P04637); test: ATG_p53_CIS: Attagene CIS-FACTORIAL HepG2 Assay for human p53 Transcription Factor (AID 2282994); details: HepG2 p53 cis-element reporter, Attagene mRNA; actives raise or lower the signal
How it was run: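 Read-out: reporter mRNA by RT-PCR plus capillary electrophoresis with fluorescence detection. Human HepG2 liver cells carried transfected multi-reporter cis-element constructs, dosed 24 h. Gain or loss of signal fitted bidirectionally against DMSO control.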

[14] = molecular target: Hepatocyte nuclear factor 4-alpha (Homo sapiens) (UniProt P41235); test: ATG_HNF4a_TRANS: Attagene TRANS-FACTORIAL HepG2 Assay for human Hepatocyte Nuclear Factor 4 alpha (HNF4a) (AID 2282982; active = hit-call score of the fitted dose curve at least 0.9, where 1 is the maximum); details: HepG2 HNF4a transactivation reporter, mRNA readout
How it was run: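 Endpoint reflects transcriptional activation of a GAL4-UAS reporter by an HNF4a-GAL4 chimera in transfected HepG2 cells, 24 h post-dosing. Fluorescence from RT-PCR products separated by capillary electrophoresis; DMSO baseline.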

[15] = BSK_3C_uPAR: BioMAP Diversity Plus: 3C Assay for Urokinase-type plasminogen activator receptor (uPAR) Biomarker Activity (AID 2282998); details: BioMAP 3C HUVEC, uPAR biomarker ELISA; actives raise or lower the signal
How it was run: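 Readout: ELISA for surface uPAR. System: human umbilical vein endothelial primary cells, 24 h after chemical exposure. Analysis: bidirectional fit, DMSO baseline.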

[16] = BSK_3C_VCAM1: BioMAP Diversity Plus: 3C Assay for Vascular cell adhesion molecule 1 (VCAM1) Biomarker Activity (AID 2282999); details: BioMAP 3C HUVEC, VCAM1 ELISA, cytokine-stimulated; actives raise or lower the signal
How it was run: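 HUVEC primary cells, 24 h compound exposure; VCAM-1 by ELISA; gain/loss of signal fitted bidirectionally vs DMSO baseline.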

[17] = BSK_4H_Eotaxin3: BioMAP Diversity Plus: 4H Assay for Eotaxin 3 Biomarker Activity (AID 2283000); details: primary human endothelial cells (HUVEC); actives raise or lower the signal;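 also: CCL26 protein level quantified by ELISA in parallel with SRB cytotoxicity check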
How it was run: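 ELISA quantitation of CCL26 (Eotaxin-3) protein from chemically dosed human vascular endothelial cells at 24 h; increases and decreases both scored relative to DMSO-treated baseline.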

Chain of Hepatocyte nuclear factor 4-alpha (Homo sapiens) (P41235 whole entry, looked up, the tested form may be a part): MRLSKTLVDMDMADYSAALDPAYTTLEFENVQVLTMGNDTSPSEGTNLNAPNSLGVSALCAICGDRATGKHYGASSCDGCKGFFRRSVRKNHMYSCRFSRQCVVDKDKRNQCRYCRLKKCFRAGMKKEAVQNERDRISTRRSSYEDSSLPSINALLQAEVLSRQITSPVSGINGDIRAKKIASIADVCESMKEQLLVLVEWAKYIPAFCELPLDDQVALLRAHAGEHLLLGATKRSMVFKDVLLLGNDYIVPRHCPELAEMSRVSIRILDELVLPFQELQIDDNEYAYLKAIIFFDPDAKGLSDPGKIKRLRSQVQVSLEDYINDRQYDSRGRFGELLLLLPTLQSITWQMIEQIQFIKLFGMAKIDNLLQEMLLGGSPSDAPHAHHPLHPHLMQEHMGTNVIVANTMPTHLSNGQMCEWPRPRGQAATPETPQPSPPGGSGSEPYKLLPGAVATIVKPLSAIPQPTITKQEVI
Chain of Oxysterols receptor LXR-beta (Homo sapiens) (P55055 whole entry, looked up, the tested form may be a part): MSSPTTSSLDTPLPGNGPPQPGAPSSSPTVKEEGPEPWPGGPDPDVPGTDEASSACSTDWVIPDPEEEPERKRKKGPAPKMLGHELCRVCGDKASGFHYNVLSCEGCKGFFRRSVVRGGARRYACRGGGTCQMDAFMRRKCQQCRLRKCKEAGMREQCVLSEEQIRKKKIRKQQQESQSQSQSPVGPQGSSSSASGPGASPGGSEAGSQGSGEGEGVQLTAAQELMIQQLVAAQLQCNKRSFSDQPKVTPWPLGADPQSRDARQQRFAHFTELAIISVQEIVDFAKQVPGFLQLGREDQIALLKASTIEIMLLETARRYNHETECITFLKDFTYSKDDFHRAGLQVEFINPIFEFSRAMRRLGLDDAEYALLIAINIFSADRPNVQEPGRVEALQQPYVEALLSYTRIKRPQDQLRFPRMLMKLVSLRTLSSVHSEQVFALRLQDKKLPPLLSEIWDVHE
Chain of Glucocorticoid receptor (Homo sapiens) (P04150 whole entry, looked up, the tested form may be a part): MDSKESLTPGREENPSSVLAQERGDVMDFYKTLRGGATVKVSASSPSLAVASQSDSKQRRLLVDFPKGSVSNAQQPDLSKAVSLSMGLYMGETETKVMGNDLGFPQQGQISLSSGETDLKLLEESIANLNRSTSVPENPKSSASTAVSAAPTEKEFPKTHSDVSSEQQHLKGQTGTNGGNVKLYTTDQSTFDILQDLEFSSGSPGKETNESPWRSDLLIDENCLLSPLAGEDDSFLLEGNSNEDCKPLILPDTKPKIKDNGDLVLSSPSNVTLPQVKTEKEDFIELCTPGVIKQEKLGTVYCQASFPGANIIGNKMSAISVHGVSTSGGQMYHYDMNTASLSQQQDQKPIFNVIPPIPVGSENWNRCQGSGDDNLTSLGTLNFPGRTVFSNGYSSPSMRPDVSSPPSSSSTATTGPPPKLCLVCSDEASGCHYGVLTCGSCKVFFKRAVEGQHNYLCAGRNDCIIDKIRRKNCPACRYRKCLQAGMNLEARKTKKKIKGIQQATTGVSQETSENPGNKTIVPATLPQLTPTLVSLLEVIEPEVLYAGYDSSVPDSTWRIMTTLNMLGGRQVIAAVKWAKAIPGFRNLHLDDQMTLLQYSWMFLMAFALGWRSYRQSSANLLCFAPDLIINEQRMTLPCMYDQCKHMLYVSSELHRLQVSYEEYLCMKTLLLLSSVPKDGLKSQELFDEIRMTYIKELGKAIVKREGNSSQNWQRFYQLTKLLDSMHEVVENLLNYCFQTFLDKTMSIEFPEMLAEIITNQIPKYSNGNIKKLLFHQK
Chain of Transcriptional activator Myb (Homo sapiens) (P10242 whole entry, looked up): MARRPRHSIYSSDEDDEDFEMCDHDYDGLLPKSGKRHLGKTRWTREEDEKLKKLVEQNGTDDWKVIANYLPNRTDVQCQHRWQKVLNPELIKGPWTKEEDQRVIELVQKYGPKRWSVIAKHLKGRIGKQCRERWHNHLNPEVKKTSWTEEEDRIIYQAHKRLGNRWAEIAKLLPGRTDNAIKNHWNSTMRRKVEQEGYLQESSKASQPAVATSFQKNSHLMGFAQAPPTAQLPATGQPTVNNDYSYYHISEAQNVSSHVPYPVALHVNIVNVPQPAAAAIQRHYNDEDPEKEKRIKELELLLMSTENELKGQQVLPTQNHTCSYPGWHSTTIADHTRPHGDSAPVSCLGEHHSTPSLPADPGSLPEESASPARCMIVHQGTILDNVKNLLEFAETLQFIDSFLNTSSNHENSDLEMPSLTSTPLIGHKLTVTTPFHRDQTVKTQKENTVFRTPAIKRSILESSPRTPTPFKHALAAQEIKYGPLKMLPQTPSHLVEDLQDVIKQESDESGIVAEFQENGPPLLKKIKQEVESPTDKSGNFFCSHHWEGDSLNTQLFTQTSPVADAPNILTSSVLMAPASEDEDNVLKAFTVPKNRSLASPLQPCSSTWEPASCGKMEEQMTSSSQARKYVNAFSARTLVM
Chain of Myc proto-oncogene protein (Homo sapiens) (P01106 whole entry, looked up): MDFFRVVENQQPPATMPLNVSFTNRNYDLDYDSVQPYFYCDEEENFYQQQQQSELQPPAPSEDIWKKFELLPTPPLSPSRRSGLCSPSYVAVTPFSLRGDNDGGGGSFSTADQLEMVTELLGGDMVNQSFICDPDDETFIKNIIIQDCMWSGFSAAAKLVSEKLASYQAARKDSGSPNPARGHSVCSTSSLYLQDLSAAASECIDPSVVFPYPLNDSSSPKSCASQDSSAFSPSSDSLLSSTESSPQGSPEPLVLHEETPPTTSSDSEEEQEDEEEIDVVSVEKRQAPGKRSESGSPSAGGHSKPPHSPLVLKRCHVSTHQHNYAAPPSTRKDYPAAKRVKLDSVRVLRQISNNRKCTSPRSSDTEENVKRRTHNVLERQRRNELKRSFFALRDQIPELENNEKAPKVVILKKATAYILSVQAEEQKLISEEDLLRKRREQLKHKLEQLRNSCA
Chain of Cellular tumor antigen p53 (Homo sapiens) (P04637 whole entry, looked up): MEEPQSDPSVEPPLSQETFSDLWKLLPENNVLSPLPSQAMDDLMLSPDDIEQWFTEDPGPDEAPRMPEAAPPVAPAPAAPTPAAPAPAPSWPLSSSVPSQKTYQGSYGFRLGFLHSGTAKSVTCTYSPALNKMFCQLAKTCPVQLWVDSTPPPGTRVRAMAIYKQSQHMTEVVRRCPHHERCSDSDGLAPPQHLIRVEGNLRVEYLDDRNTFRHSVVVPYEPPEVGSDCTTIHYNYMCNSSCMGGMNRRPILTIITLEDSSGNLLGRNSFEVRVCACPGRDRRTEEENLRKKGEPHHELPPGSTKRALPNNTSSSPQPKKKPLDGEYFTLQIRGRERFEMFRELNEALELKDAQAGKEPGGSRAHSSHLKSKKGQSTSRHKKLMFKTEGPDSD
Chain of Nuclear respiratory factor 1 (Homo sapiens) (Q16656 whole entry, looked up): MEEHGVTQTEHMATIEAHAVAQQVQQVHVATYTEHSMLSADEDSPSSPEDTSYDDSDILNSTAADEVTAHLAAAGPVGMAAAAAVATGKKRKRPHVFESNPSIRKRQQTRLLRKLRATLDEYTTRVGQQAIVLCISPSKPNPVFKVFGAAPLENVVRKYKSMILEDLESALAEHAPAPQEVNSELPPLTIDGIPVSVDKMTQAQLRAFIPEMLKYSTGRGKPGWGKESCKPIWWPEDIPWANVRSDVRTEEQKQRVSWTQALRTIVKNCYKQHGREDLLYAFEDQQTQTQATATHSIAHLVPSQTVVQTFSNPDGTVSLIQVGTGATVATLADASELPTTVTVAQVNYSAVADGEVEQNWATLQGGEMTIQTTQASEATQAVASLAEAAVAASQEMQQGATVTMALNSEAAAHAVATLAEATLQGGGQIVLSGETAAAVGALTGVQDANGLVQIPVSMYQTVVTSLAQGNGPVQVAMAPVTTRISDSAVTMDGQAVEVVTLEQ
Chain of Nuclear receptor subfamily 4 group A member 2 (Homo sapiens) (P43354 whole entry, looked up): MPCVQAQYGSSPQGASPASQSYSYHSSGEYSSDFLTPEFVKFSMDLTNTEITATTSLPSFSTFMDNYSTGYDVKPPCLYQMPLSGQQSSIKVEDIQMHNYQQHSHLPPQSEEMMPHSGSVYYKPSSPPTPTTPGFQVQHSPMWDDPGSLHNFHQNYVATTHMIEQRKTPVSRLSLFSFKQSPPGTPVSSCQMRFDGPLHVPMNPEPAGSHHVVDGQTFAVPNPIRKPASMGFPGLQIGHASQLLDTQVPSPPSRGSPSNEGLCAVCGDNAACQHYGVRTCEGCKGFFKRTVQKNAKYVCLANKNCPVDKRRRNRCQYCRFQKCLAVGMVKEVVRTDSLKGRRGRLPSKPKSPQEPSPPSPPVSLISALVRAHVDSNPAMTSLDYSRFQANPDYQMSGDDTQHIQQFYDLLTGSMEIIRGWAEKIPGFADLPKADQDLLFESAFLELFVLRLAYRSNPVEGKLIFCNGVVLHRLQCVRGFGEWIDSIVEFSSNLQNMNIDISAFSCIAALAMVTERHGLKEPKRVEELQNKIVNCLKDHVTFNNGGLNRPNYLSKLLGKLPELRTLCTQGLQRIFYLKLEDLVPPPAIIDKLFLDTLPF

| Structure (SMILES) | outcome [1] | outcome [2] | outcome [3] | outcome [4] | AC50 [5] | outcome [6] | outcome [7] | outcome [8] | outcome [9] | AC50 [10] | AC50 [11] | outcome [12] | outcome [13] | outcome [10] | outcome [11] | outcome [14] | outcome [5] | outcome [15] | outcome [16] | outcome [17] |
| --- | --- | --- | --- | --- | --- | --- | --- | --- | --- | --- | --- | --- | --- | --- | --- | --- | --- | --- | --- | --- |
| COc1ccc(Nc2ccccc2)c(C)c1 | inactive | inactive | inactive | inactive | 143 µM (active) | inactive | inactive | inactive | inactive | 151 µM (active) | 79.9 µM (active) | inactive | inactive | – | – | – | – | – | – | – |
| O=C(Oc1ccccc1)c1ccc(O)cc1 | inactive | – | inactive | inactive | – | inactive | inactive | inactive | inactive | – | – | inactive | inactive | inactive | inactive | – | – | – | – | – |
| CC1(C)[C@H](C(=O)OCc2cccc(Oc3ccccc3)c2)[C@@H]1C=C(Cl)Cl | inactive | – | inactive | inactive | – | inactive | inactive | inactive | inactive | – | – | inactive | inactive | – | inactive | inactive | inactive | – | – | – |
| Cc1cc(C2(c3cc(C)c(O)cc3C)OS(=O)(=O)c3ccccc32)c(C)cc1O | inactive | – | inactive | – | – | inactive | inactive | – | inactive | – | – | inactive | inactive | – | – | inactive | – | inactive | inactive | inactive |
| COc1cccc(OC)c1 | inactive | inactive | – | – | – | inactive | inactive | inactive | inactive | – | – | inactive | inactive | inactive | inactive | – | – | – | – | – |
| O=C(O)c1cn(-c2ccc(F)cc2)c2cc(N3CCNCC3)c(F)cc2c1=O | inactive | – | – | – | – | – | inactive | inactive | inactive | – | – | inactive | inactive | – | inactive | – | inactive | inactive | – | inactive |
| C=CC(=O)OCC(O)COc1ccccc1 (configuration not stated) | inactive | inactive | inactive | – | – | inactive | inactive | – | inactive | 55.7 µM (active) | 26.2 µM (active) | inactive | inactive | – | – | inactive | inactive | – | – | – |
| O=[N+]([O-])c1ccc(C=Cc2ccc([N+](=O)[O-])cc2S(=O)(=O)O)c(S(=O)(=O)O)c1 | inactive | – | inactive | – | – | inactive | inactive | inactive | inactive | – | – | inactive | – | inactive | – | inactive | inactive | – | – | – |
| COCCOCCOCCOCCOCCO | inactive | – | inactive | inactive | – | inactive | inactive | inactive | inactive | – | – | inactive | inactive | inactive | inactive | inactive | inactive | – | – | – |
| COc1ccnc(CS(=O)c2nc3cc(OC(F)F)ccc3[nH]2)c1OC (configuration not stated) | inactive | inactive | inactive | – | – | inactive | inactive | inactive | inactive | – | 59.4 µM (active) | inactive | – | – | – | – | inactive | – | – | – |
